Measurements published in PubChem BioAssay AID1159580 (chemical genetic matrix, 2015).
In all, about 5,500 compounds went through this assay and about 2,000 (36%) were called active. Inconclusive results (about 18%) are left out. Cut-off read from the data, not from the text of the source: active = normalized growth mostly below about 0.91 (no sharp cut-off); inconclusive = no clear call, values can overlap the other calls; inactive = mostly above about 0.92. The list shows a part of the results.

Assay: chemical genetic growth profiling, strain panel (AID 1159580);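 note: tested at 20 µM; growth read once vehicle control cultures reached saturation at 30 °C; 1 = growth at the plate median or of vehicle wells; lower values mean less growth of the strain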
Conditions: growth OD
[1] = S. cerevisiae deletion strains, locus YAL013W, strain DEP1, active compounds read low
[2] = S. cerevisiae deletion strains, locus YBR229C, strain ROT2, active compounds read low
[3] = S. cerevisiae deletion strains, locus YDL101C, strain DUN1, active compounds read low
[4] = S. cerevisiae deletion strains, locus YDL134C, strain PPH21, active compounds read low
[5] = S. cerevisiae deletion strains, locus YDR150W, strain NUM1, active compounds read low
[6] = S. cerevisiae deletion strains, locus YEL061C, strain CIN8, active compounds read low
[7] = S. cerevisiae deletion strains, locus YGR078C, strain PAC10, active compounds read low
[8] = S. cerevisiae deletion strains, locus YGR229C, strain SMI1, active compounds read low
[9] = S. cerevisiae deletion strains, locus YHR030C, strain SLT2, active compounds read low
[10] = S. cerevisiae deletion strains, locus YHR087W, strain rtc3, active compounds read low
[11] = S. cerevisiae deletion strains, locus YJR043C, strain POL32, active compounds read low
[12] = S. cerevisiae deletion strains, locus YJR075W, strain HOC1, active compounds read low
[13] = S. cerevisiae deletion strains, locus YLR039C, strain RIC1, active compounds read low
[14] = S. cerevisiae deletion strains, locus YLR058C, strain SHM2 (second series), active compounds read low
[15] = S. cerevisiae deletion strains, locus YLR085C, strain ARP6, active compounds read low
[16] = S. cerevisiae deletion strains, locus YLR262C, strain YPT6, active compounds read low
[17] = S. cerevisiae deletion strains, locus YML094W, strain GIM5, active compounds read low
[18] = S. cerevisiae deletion strains, locus YMR219W, strain ESC1, active compounds read low
[19] = S. cerevisiae deletion strains, locus YMR263W, strain SAP30, active compounds read low
[20] = S. cerevisiae deletion strains, locus YNL128W, strain TEP1, active compounds read low
[21] = S. cerevisiae deletion strains, locus YNL153C, strain GIM3, active compounds read low
[22] = S. cerevisiae deletion strains, locus YNL298W, strain CLA4 (second series), active compounds read low
[23] = S. cerevisiae deletion strains, locus YNL322C, strain KRE1, active compounds read low
[24] = S. cerevisiae deletion strains, locus YNR030W, strain Alg12, active compounds read low
[25] = S. cerevisiae deletion strains, locus YOL006C, strain TOP1, active compounds read low
[26] = S. cerevisiae deletion strains, locus YPL055C, strain LGE1, active compounds read low
[27] = S. cerevisiae deletion strains, locus YPL241C, strain CIN2, active compounds read low
[28] = S. cerevisiae deletion strains, locus YPR135W, strain CTF4, active compounds read low

Measured: normalized growth

COc1cc(C2OC(c3cc(C)ccc3[N+](=O)[O-])=NN2C(C)=O)cc(OC)c1OC (stereo not given)
inactive: [1] 0.986 | [2] 0.975 | [3] 1.04 | [4] 0.999 | [5] 0.993 | [6] 0.941 | [7] 1 | [8] 0.999 | [9] 0.948 | [10] 0.963 | S. cerevisiae deletion strains, locus YJL187C, strain SWE1, active compounds read low 0.98 | [11] 1 | [12] 0.999 | S. cerevisiae deletion strains, locus YKL190W, strain CNB1, active compounds read low 0.993 | [13] 0.969 | [14] 0.978 | [15] 0.967 | [16] 0.948 | [17] 0.98 | [18] 0.984 | [19] 0.999 | [20] 0.991 | [21] 1.02 | [22] 1.01 | [23] 0.993 | [24] 0.985 | [25] 0.924 | [26] 0.972 | [27] 1.01 | [28] 1.04

N#CC(NCc1ccccc1)c1ccc(Cl)c(Cl)c1 (stereo not given)
active: [4] 0.848
inactive: [1] 1 | [2] 0.983 | [3] 0.974 | [5] 0.923 | [6] 0.985 | [7] 0.984 | [8] 0.989 | [9] 0.887 | [10] 1.01 | [11] 1.01 | [12] 0.968 | [13] 0.929 | [14] 0.995 | [15] 0.977 | [16] 0.957 | [17] 0.958 | [18] 0.998 | [19] 0.974 | S. cerevisiae deletion strains, locus YMR307W, strain GAS1, active compounds read low 0.818 | [20] 0.994 | [21] 0.98 | [22] 0.96 | [23] 1.01 | [24] 0.968 | [25] 0.982 | [26] 0.988 | [27] 0.938 | [28] 0.938 | S. cerevisiae strains, strain wild type, active compounds read low 1
